Data reported in the supplement of paper PMC6897291.
Where a name gives a salt, the structure may show the parent alone.

Each compound was assayed on RIVA (assay: growth inhibition by drug alone (1 - RLU/untreated control) (fraction); higher = stronger inhibition). Conditions: 10 nM; time (day): 4; 177Lu-lilotomab satetraxetan 0 ug/ml.
Summary of the method: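 With or without 18 h pretreatment by a radiolabelled anti-CD37 antibody conjugate (~600 MBq/mg; 0.5 µg/ml RIVA, 1 µg/ml U-2932), RIVA and U-2932 cells were washed and plated at 3,000 cells/well. Pre-printed compound doses were 10/100 nM for RIVA and 10/1,000 nM for U-2932. Growth inhibition uses RealTime-Glo RLU relative to the untreated no-drug wells. The calculation is 1 − RLU/mean of 48 such wells per plate, with reads daily from day 3 after 1 h at 37°C.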

| SMILES | growth inhibition by drug alone |
| --- | --- |
| Nc1nc2[nH]cc(CCc3ccc(C(=O)N[C@@H](CCC(=O)O)C(=O)O)cc3)c2c(=O)[nH]1 [Pemetrexed] | -0.198 |
| COc1cc2nccc(Oc3ccc(NC(=O)Nc4cc(C)on4)c(Cl)c3)c2cc1OC [Tivozanib (AV-951)] | 0.0633 |
| CCC(=O)N1CCN(c2ccc(-n3c(=O)ccc4cnc5ccc(-c6cnc7ccccc7c6)cc5c43)cc2C(F)(F)F)CC1 [Torin 1] | 0.0386 |
| COc1cccc2c1C(=O)c1c(O)c3c(c(O)c1C2=O)C[C@@](O)(C(=O)CO)C[C@@H]3O[C@H]1C[C@H](N)[C@@H](O)[C@H](C)O1 [Epirubicin Hydrochloride] | 0.0051 |
| Clc1ccc(Nc2nnc(Cc3ccncc3)c3ccccc23)cc1 [Vatalanib dihydrochloride (PTK787)] | -0.0522 |
| COc1cc2nccc(Oc3ccc(NC(=O)C4(C(=O)Nc5ccc(F)cc5)CC4)cc3)c2cc1OC [XL-184 free base (Cabozantinib)] | 0.0385 |
| C[C@@H](O[C@H]1OCCN(Cc2n[nH]c(=O)[nH]2)[C@H]1c1ccc(F)cc1)c1cc(C(F)(F)F)cc(C(F)(F)F)c1 [Aprepitant (MK-0869)] | -0.258 |
| COc1cc2c(cc1O)CC[C@@H]1[C@@H]2CC[C@]2(C)[C@@H](O)CC[C@@H]12 [2-Methoxyestradiol] | -0.3 |
| CNCc1ccc(-c2[nH]c3cc(F)cc4c3c2CCNC4=O)cc1 | -0.0309 |
| CC[C@@]1(O)C(=O)OCc2c1cc1n(c2=O)Cc2cc3c(CN(C)C)c(O)ccc3nc2-1 [Topotecan HCl] | 0.629 |
| Nc1cc(C(F)(F)F)c(-c2cc(N3CCOCC3)nc(N3CCOCC3)n2)cn1 | -0.261 |
| CC(C)(C)c1ccc(S(=O)(=O)/C=C/C#N)cc1 | -1.37e-05 |
| C[C@]1(c2nc3c(C(N)=O)cccc3[nH]2)CCCN1 [ABT-888 (Veliparib)] | -0.176 |
| Cc1ccc(NC(=O)c2ccc(CN3CC[C@H](N(C)C)C3)c(C(F)(F)F)c2)cc1Nc1nccc(-c2cncnc2)n1 [Bafetinib (INNO-406)] | 0.204 |
| C[C@]12CC[C@@H]3c4ccc(O)cc4CC[C@H]3[C@@H]1CCC2=O [Estrone] | -0.0604 |
| O=C(c1ccc(OCCN2CCCCC2)cc1)c1c(-c2ccc(O)cc2)sc2cc(O)ccc12 [Evista (Raloxifene Hydrochloride)] | -0.0405 |
| CCN(CC)CCNC(=O)c1c(C)[nH]c(/C=C2\C(=O)Nc3ccc(F)cc32)c1C [Sunitinib Malate (Sutent)] | -0.163 |
| CCOc1ccc(Nc2nc(-c3c(C)nc4ccccn34)cs2)cc1 | 0.0644 |
| C=CC(=O)N1CCC[C@@H](n2nc(-c3ccc(Oc4ccccc4)cc3)c3c(N)ncnc32)C1 | 0.716 |
| CS(=O)(=O)c1cccc(CNc2nc(Nc3ccc4c(c3)CCC(=O)N4)ncc2C(F)(F)F)c1 | -0.0828 |
| CC(NC(=O)c1ccccc1/N=C/c1c(O)ccc2ccccc12)c1ccccc1 (stereo not given) [Sirtinol] | 0.00147 |
| CN(Cc1cnc2nc(N)nc(N)c2n1)c1ccc(C(=O)N[C@@H](CCC(=O)O)C(=O)O)cc1 [Abitrexate (Methotrexate)] | -0.255 |
| OCCn1cc(-c2cnc3nnn(Cc4ccc5ncccc5c4)c3n2)cn1 | 0.00592 |
| COc1cc(Nc2ncc(F)c(Nc3ccc4c(n3)NC(=O)C(C)(C)O4)n2)cc(OC)c1OC [R406(free base)] | -0.0293 |
| COc1cccc2c1C(=O)c1c(O)c3c(c(O)c1C2=O)C[C@@](O)(C(=O)CO)C[C@@H]3O[C@H]1C[C@H](N)[C@H](O)[C@H](C)O1 [Doxorubicin (Adriamycin)] | 0.324 |
| CN(NC(=O)CC(=O)NN(C)C(=S)c1ccccc1)C(=S)c1ccccc1 [Elesclomol] | 0.964 |
| CN(C)CCOc1ccc(/C(=C(/CCCl)c2ccccc2)c2ccccc2)cc1 [Toremifene Citrate (Fareston, Acapodene)] | 0.188 |
| CN1CCN(CCOc2cc(OC3CCOCC3)c3c(Nc4c(Cl)ccc5c4OCO5)ncnc3c2)CC1 [Saracatinib (AZD0530)] | -0.164 |
| CC(C)C[C@H](NC(=O)[C@H](Cc1ccccc1)NC(=O)c1cnccn1)B(O)O [Bortezomib (Velcade)] | 0.946 |
| Cn1cncc1[C@@](N)(c1ccc(Cl)cc1)c1ccc2c(c1)c(-c1cccc(Cl)c1)cc(=O)n2C [Tipifarnib (Zarnestra)] | -0.241 |
